Source: PubChem BioAssay (National Center for Advancing Translational Sciences (NCATS))
Hits are enriched below; roughly 21% of the tested compounds scored in any of these assays.
VP16 counter – Gal4-VP16 reporter inhibition counter-screen; Drosophila S2 Gal4-VP16 UAS-luciferase, luminescence, 20 h; Potency, µM (top dose mostly 53.6 µM), usual class: inhibitors; actives 3.5% (n = 310,000); AID 2546;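 also: Gal4-VP16 expression switched on by copper sulfate through the metallothionein promoter; nearly all actives have a fitted effect of over 50% in size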
DT40 TDP1 no CPT – qHTS for Inhibitors of human tyrosyl-DNA phosphodiesterase 1 (TDP1): qHTS in cells in absence of CPT; Potency, µM (series often up to 46.2 µM), hits mostly inhibitors; actives 15% (n = 420,000); DT40 Tdp1-/- hTDP1 cells, no CPT, ATP luminescence, 48 h; also: nearly all actives have a fitted effect of over 55% in size
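Chicken DT40 Tdp1-/- cells complemented with human TDP1, screened without camptothecin (DMSO vehicle only), 400 cells/well. Compounds pin-transferred, cells incubated at 37 °C for at least 48 hr. Growth read as ATP-dependent luminescence (CellTiter-Glo, 30 min at RT).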
ELG1 DNA repair – ELG1-dependent DNA repair inhibition; Potency, µM (series often up to 46.1 µM), actives largely listed as inhibitors; AID 504467; HEK293T ELG1-luciferase reporter, luminescence, 16 h; DNA damage induced by 5-fluorouridine; actives 2.3% (n = 330,000); also: nearly all actives have a fitted effect of over 55% in size
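HEK293T cells expressing luciferase-tagged ELG1 (2,000/well) received 5-Fluorouridine plus compound or DMSO for 16 hr at 37 °C. Luciferase was read by ONE-Glo luminescence after 30 min at room temperature.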
RORgamma inh – blocks mouse ROR gamma transcriptional activity | P51450 | Drosophila S2 Gal4-RORgamma UAS-luciferase reporter, 20 h | Potency, µM (doses to about 53.6 µM), hits mostly inhibitors | actives 5.4% (n = 310,000); also: nearly all actives have a fitted effect of over 60% in size
Target sequence (P51450 whole entry, looked up, the tested form may be a part): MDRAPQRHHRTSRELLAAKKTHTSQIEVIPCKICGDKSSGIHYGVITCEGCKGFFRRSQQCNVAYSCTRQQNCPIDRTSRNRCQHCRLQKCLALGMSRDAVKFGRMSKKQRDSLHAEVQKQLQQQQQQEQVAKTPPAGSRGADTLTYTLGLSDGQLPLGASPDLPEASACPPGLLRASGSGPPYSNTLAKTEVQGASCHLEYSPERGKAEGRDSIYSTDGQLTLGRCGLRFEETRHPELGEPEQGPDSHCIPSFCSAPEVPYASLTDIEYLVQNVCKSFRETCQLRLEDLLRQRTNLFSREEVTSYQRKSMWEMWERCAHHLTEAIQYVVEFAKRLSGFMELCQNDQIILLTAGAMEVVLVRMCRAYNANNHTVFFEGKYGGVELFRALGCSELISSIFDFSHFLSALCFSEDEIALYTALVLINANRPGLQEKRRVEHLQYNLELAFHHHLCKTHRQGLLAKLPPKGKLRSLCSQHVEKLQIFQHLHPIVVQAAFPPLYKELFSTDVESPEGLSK
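Using a luciferase readout, inhibitors were identified by reduced reporter activity in Drosophila cells coexpressing a copper-inducible Gal4–ROR gamma fusion and UAS-driven Photinus luciferase, incubated 20 hr after 700 uM copper sulfate.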
DT40 TDP1 CPT – DT40-hTDP1 cell growth loss with CPT | chicken DT40 Tdp1-/-;hTDP1 cells + 20 nM CPT, ATP luminescence, 48 h | Potency, µM (doses to about 46.2 µM), hits mostly inhibitors | actives 12% (n = 420,000) | AID 686979; also: nearly all actives have a fitted effect of over 55% in size
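Cell growth measured by CellTiter-Glo luminescence after a minimum 48 h, 37 C compound exposure with 20 nM CPT in Tdp1-knockout DT40 cells stably expressing hTDP1, seeded 400/well; qHTS titration format.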
IL1B secr inh – inflammasome signaling inhibition, IL-1 beta readout; activity change, % at 57.5 µM; actives 4.7% (n = 360,000); THP-1 LPS/ATP IL-1B secretion, AlphaLISA, 16 h; stronger effect = lower value; AID 743279; in the data active = activity change below about -50%; inconclusive = mostly about -30% to -49%
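THP-1 cells pretreated 1 hr with compounds (up to 57.5 uM final), then stimulated with LPS (250 ng/mL final) plus ATP (1.25 mM final); secreted IL-1B measured by AlphaLISA after 16 hr, decreased signal indicating inhibition.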
Large screens that a line does not name were inactive. Unless noted, calls follow the shape of the dose curve; as a rule, active = well fitted curve in the direction sought with a large enough effect; inconclusive = small, poorly fitted or top-dose-only effect, or another doubt; inactive = no such curve, though single readings can be large; an effect the other way counts as inactive or inconclusive.

CCc1nn(C(C)C(=O)NCCN2CCN(c3cccc(C)c3C)CC2)c(=O)c2cc3occc3n12 (stereo not drawn)	DT40 TDP1 no CPT 16.4µM, ELG1 DNA repair inconclusive, DT40 TDP1 CPT inconclusive, IL1B secr inh inconclusive
COc1ccc(NC(=O)NN(C(=O)c2ccccc2)C(C)(C)C)cc1	none
COc1ccc(C(=O)N/N=C/c2ccccc2OC(=O)c2ccccc2)cc1	VP16 counter 5µM, DT40 TDP1 no CPT 0.52µM, ELG1 DNA repair inconclusive, RORgamma inh 3.5µM, DT40 TDP1 CPT 0.58µM
CC(C)(C)C(=O)Nc1ccc(C(=O)N/N=C/c2ccccc2OC(=O)c2ccccc2)cc1	VP16 counter inconclusive, DT40 TDP1 no CPT 7.3µM, ELG1 DNA repair inconclusive, RORgamma inh 6.3µM, DT40 TDP1 CPT 6.5µM
Cc1ccc(Cl)cc1N(C)C(=O)c1cc2ccc3cccnc3c2[nH]1	DT40 TDP1 no CPT 8.2µM, DT40 TDP1 CPT 6.5µM (no result: VP16 counter, ELG1 DNA repair, RORgamma inh, IL1B secr inh)
CCN(CC)C(=O)c1cc(C(C)(C)C)c(O)c(C(C)(C)C)c1	DT40 TDP1 no CPT inconclusive, RORgamma inh 10µM, DT40 TDP1 CPT inconclusive
NC(=S)N=Nc1ccc(NN=C(N)N)cc1	DT40 TDP1 no CPT 1.46µM, RORgamma inh inconclusive, DT40 TDP1 CPT 1.3µM
Cc1cccc(N2CCN(C(=O)c3ccccn3)CC2C)c1 (stereo not drawn)	DT40 TDP1 CPT inconclusive
O=C(O)c1ccccc1NC(c1ccccc1)c1ccc2cccnc2c1O (stereo not drawn)	DT40 TDP1 no CPT inconclusive, DT40 TDP1 CPT 14.6µM (no result: VP16 counter, ELG1 DNA repair, RORgamma inh)
Cc1ccc(C)c(N2CCN(C(=O)c3cc4cc5ccc(C)cc5nc4s3)CC2)c1	DT40 TDP1 CPT inconclusive (no result: VP16 counter, ELG1 DNA repair, RORgamma inh, IL1B secr inh)
CC(/C=N\NC(=O)c1ccc2c(c1)OCO2)c1ccccc1 (stereo not drawn)	none (no result: VP16 counter, RORgamma inh)
CN(C)c1ccc(/C=N\NC(=O)c2ccc(Cn3cc(Cl)cn3)cc2)cc1	VP16 counter inconclusive, DT40 TDP1 no CPT 16µM, ELG1 DNA repair inconclusive, RORgamma inh inconclusive, DT40 TDP1 CPT inconclusive
O=C(COC(=O)COc1ccc2c(c1)CCC2)Nc1ccccc1C(F)(F)F	DT40 TDP1 CPT inconclusive (no result: VP16 counter, RORgamma inh)
CC(=O)c1ccc2cc3c(cc2c1)OCO3	DT40 TDP1 no CPT inconclusive (no result: VP16 counter, ELG1 DNA repair, RORgamma inh)
Cc1ccccc1N=Nc1c(C)[nH]n(C(N)=S)c1=O	VP16 counter 1µM, DT40 TDP1 no CPT 1.2µM, ELG1 DNA repair inconclusive, RORgamma inh 0.4µM, DT40 TDP1 CPT 1.2µM
O=C(c1cccc(S(=O)(=O)N2CCOCC2)c1)N(CCc1ccccc1)Cc1ccccc1	DT40 TDP1 no CPT inconclusive, ELG1 DNA repair inconclusive, DT40 TDP1 CPT inconclusive (no result: VP16 counter, RORgamma inh)
O=C(CSc1ccc(Cl)cc1)NC(=O)NCc1ccco1	DT40 TDP1 no CPT inconclusive, RORgamma inh inconclusive, DT40 TDP1 CPT 16.4µM, IL1B secr inh -83.1
CCOC(=O)c1cn(Cc2ccccc2)c2cc(C)nn2c1=O	ELG1 DNA repair inconclusive
COc1c(O)c(O)cc2c1oc1c3cc(C)ccc3oc(=O)c21	RORgamma inh inconclusive (no result: DT40 TDP1 no CPT, ELG1 DNA repair, DT40 TDP1 CPT, IL1B secr inh)
Cc1cc(C)c(NC(=O)Nc2ccccc2)c(Cl)c1	DT40 TDP1 no CPT inconclusive, DT40 TDP1 CPT 16.4µM
CCCC(=O)Nc1ccc2c(c1)nc(CN1CCN(C(=O)OCC)CC1)n2C	none
COc1cc2c(cc1NS(=O)(=O)c1cccc(C#N)c1)n(C)c(=O)n2C	DT40 TDP1 no CPT inconclusive, DT40 TDP1 CPT 21µM (no result: VP16 counter, ELG1 DNA repair, RORgamma inh, IL1B secr inh)
COc1ccc(CCNC(=O)CSc2nnc(CNc3ccc(Cl)cc3)o2)cc1OC	DT40 TDP1 no CPT inconclusive, ELG1 DNA repair inconclusive, DT40 TDP1 CPT inconclusive
